The list is not random: actives were taken first. Their share in the collection is about 5.4%.
p53 reactivation = mutant p53 re-activation in reporter cells. 320,000 compounds, 0.063% hits. Potency, µM (doses to about 92.2 µM), most hits filed as activators. AID 504706. H1299 p53-A138V BP100-luciferase reporter, luminescence, 24 h; also: nearly all actives have a fitted effect of over 45% in size
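H1299 (p53-null), stable ts p53-A138V + BP100-Luc; 1000 cells/well, Opti-MEM/10% FBS; cpd 4 pt, 1:5; 24 h, 37 deg C, 5% CO2; detection reagent 10 min RT; luminescence.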
CtBP-E1A blk = blocks the CtBP interaction with E1A. AlphaScreen GST-E1A/His-CtBP binding, 1536-well; stronger effect = lower value. activity change, % (no concentration beside the values). 340,000 compounds, 0.49% hits; in the data active = activity change below about -65%; inconclusive = mostly about -30% to -63%
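Homogeneous bead-based format: GST-tagged E1A captured on glutathione donor beads, His-tagged CtBP on nickel acceptor beads; compounds precede bead addition by 2 h at 37 °C.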
Gal4-VP16 FLuc = counter-screen for ROR gamma inhibitors: Gal4-VP16 reporter. Drosophila S2 Gal4-VP16 UAS-luciferase, luminescence, 20 h. Potency, µM (top dose mostly 53.6 µM), usual class: inhibitors. 310,000 compounds, 3.5% hits. AID 2546;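 also: Gal4-VP16 expression switched on by copper sulfate through the metallothionein promoter; nearly all actives have a fitted effect of over 50% in size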
RORgamma inh = blocks mouse ROR gamma transcriptional activity | P51450 | Drosophila S2 Gal4-RORgamma UAS-luciferase reporter, 20 h | Potency, µM (doses to about 53.6 µM), hits mostly inhibitors | 310,000 compounds, 5.4% hits | AID 2551; also: nearly all actives have a fitted effect of over 60% in size
Target sequence (P51450 whole entry, looked up, the tested form may be a part): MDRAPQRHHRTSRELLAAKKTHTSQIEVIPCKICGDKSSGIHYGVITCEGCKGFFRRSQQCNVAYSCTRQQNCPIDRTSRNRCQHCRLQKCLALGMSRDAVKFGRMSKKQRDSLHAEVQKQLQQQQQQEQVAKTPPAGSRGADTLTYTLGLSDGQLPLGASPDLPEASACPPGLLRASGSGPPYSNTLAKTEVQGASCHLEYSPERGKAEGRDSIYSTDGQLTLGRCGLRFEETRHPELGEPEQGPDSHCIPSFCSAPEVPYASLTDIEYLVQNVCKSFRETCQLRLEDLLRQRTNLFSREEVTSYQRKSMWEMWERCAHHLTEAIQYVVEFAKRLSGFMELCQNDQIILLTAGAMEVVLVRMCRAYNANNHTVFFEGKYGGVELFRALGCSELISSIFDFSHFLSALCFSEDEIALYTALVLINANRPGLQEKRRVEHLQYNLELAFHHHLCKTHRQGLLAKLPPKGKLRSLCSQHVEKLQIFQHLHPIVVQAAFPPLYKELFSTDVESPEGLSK
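In this cell-based reporter format, copper sulfate (700 uM final) drives Gal4–ROR gamma fusion expression from a metallothionein promoter in Drosophila Schneider cells; compounds preincubated 1 hr, reporter read after 20 hr at ambient temperature.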
Six1-Eya2 blk = Six1/Eya2 interaction inhibition; Q15475+O00167; AlphaScreen GST-Six1/His-Eya2 binding, biochemical; stronger effect = lower value; activity change, % (no concentration beside the values); 360,000 compounds, 0.56% hits; in the data active = activity change below about -65%; inconclusive = mostly about -30% to -63%
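AlphaScreen luminescence read after one hour at 37 °C in darkness. Pin-transferred compounds met GST-Six1 and His-Eya2 protein (5X stock 250 nM/500 nM) plus glutathione donor and Ni-chelate acceptor beads (5X, 50 ug/mL).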
A number is an active result; 0 = inactive; ? = inconclusive; - = no result shown; [ ] = remark or other dose. Unless noted, calls follow the shape of the dose curve; as a rule, active = well fitted curve in the direction sought with a large enough effect; inconclusive = small, poorly fitted or top-dose-only effect, or another doubt; inactive = no such curve, though single readings can be large; an effect the other way counts as inactive or inconclusive.

SMILES	p53 reactivation	CtBP-E1A blk	Gal4-VP16 FLuc	RORgamma inh	Six1-Eya2 blk
CCOc1ccc(NC(=O)CCN2C(=S)NC(C)(C)CC2C)cc1 (stereo unspecified)	0	0	?	?	0
COc1ccc(C(=O)NC(=S)N(C)Cc2ccccc2)cc1Br	0	0	0.708µM	0.398µM	0
COc1ccc(C(=O)/C=C/c2ccsc2)cc1CSCC(=O)O	0	0	10µM	10µM	0
COc1ccc(-c2cn3cccc(C)c3n2)cc1F	0	0	0	0	0
COc1ccccc1NC(=S)NCCc1ccc(F)cc1	0	0	0[10 µM]	5µM	0
Cc1cc(C)n(-c2nc(N(c3ccccc3)c3ccccc3)nc(-n3nc(C)cc3C)n2)n1	0	0	5.62µM	5.62µM	0
Cc1ccc(S(=O)(=O)NCCC(=O)Nc2ccc(Cl)c(Cl)c2)cc1	0	0	?	0	0
Cc1sc2nc(CN3CCC(C)CC3)nc(Cl)c2c1C	0	-	0	18µM	-
NC(=S)NNC(=O)c1ccccc1	0	0	22.4µM	2.82µM	0
COc1cccc(CNC(=O)CCCCCn2c(=S)[nH]c3ccc(N4CCOCC4)cc3c2=O)c1	0	-	0	0	-
Cc1cccc(OCCCSc2nc3ccccc3[nH]2)c1	0	0	0	0	0
CC(C)NC(=O)c1cc(-c2cccs2)nc2ccccc12	0	-	0	0	0
COc1ccc(N(C(=O)CCl)C(C(=O)NCCc2ccccc2)c2cccs2)cc1Cl (stereo unspecified)	0	0	0	11.2µM	0
Cc1ccc(CN2CCN(Cc3cn[nH]c3-c3cccc(F)c3)CC2CCO)o1 (stereo unspecified)	0	0	0	0	0
CCN(CC)c1ccc(C(=S)NC2CCCCC2)cc1	0	0	14µM	8.9µM	?
CN(CCCC(=O)NC1CC(C)(C)NC(C)(C)C1)S(=O)(=O)c1ccc([N+](=O)[O-])cc1	0	0	0	0	0
CS(=O)(=O)c1ncc(Cl)c(C(=O)Nc2ccc(OC(F)F)cc2)n1	0	0	1.26µM	3.55µM	0
C/C(=N\NC(=O)c1cccs1)c1ccc(C(=O)O)s1	?	0	0	0	0
Cc1ccccc1NC(=O)C(=O)NC(C)CCc1ccccc1 (stereo unspecified)	0	0	0	0	0
O=C(NC(=S)Nc1cccnc1)c1cc2ccccc2o1	?	0	0	?	0
CCCc1cc(C(=O)NNC(=S)NCC2CCCO2)cs1 (stereo unspecified)	?	0	0	0	0
O=C(NC(=S)NC1CC1)c1cccnc1	0	0	?	5.62µM	0
Cc1cc(C)nc(NN=C(c2ccccc2)c2ccccc2)n1	0	-	?	7.9µM	0
Cc1cc(-c2ccccc2)c2ccc(NC(=O)C(C)(C)C)nc2n1	-	-	?	11µM	0
O=C(N/N=C/c1ccc(-c2cccc(C(F)(F)F)c2)o1)c1ccccc1O	0	0	0.56µM	0.28µM	0
SMILES	p53 reactivation	CtBP-E1A blk	Gal4-VP16 FLuc	RORgamma inh	Six1-Eya2 blk
CCN(CC)S(=O)(=O)c1ccc(N2CCN(c3ccccc3OC)CC2)c(N)c1	0	0	22.4µM	?	0
CC(=NNC(=O)c1cc(C)oc1C)c1ccc(Br)s1	0	0	-	-	0
COC(=O)c1ccc(COc2ccccc2/C=N/Nc2cccc(C(=O)O)c2)cc1	0	0	0	0	0
CN(Cc1ccccc1)C(=O)c1ccc(NC(=O)C2CCN(C(=O)OC(C)(C)C)CC2)cc1	0	0	-	-	0
Fc1cccc(NC(=S)NCc2ccccn2)c1	0	0	?	0[10 µM]	0
COc1ccc(C(CC(=O)c2ccc(O)cc2)S(=O)(=O)c2ccc(C)cc2)cc1 (stereo unspecified)	?	0	10µM	1.8µM	0
CCNS(=O)(=O)c1ccc(NC(=S)NCc2ccco2)cc1	0	0	0	0	0
COc1cccc(NC(=S)NC(=O)c2cccnc2)c1	-	0	0	20µM	0
O=C(Nc1nnc(-c2ccco2)o1)c1cccc(N2C(=O)CCC2=O)c1	0	0	0	0	0
O=C(CCc1ccccc1)N/N=C/c1cc(Br)ccc1O	?	0	0	0	0
Cn1c(N)c(C(=O)COC(=O)c2ccccc2C(F)(F)F)c(=O)n(C)c1=O	0	0	-	-	0
COc1ccc(N2CCN(C3CCCN(S(=O)(=O)c4ccc(C)cc4C)C3)CC2)cc1 (stereo unspecified)	0	-66	0	0	?
CS(=O)(=O)c1ccc2nc(NC(=O)c3ccco3)sc2c1	?	0	?	?	0
COc1ccc(CN2CCN(c3cccc(C)c3C)CC2)cc1OC	0	0	0	0	0
NC(=S)c1cnn2c(-c3cccc(C(F)(F)F)c3)ccnc12	0	0	10µM	4µM	0
COc1cccc(C(=O)Oc2c(CN3CCOCC3)cc(Cl)c3cccnc23)c1	0	-91	4.5µM	2.8µM	-88
CCn1c(CC(=O)Nc2ccccc2)n[nH]c1=S	0	0	0	?	0
Cc1ccccc1NC(=S)NC(C)C(c1ccccc1)N1CCN(C)CC1 (stereo unspecified)	0	0	0	0	0
NC(=O)c1ccc(SCC(=O)NC2CCCCC2)c([N+](=O)[O-])c1	0	0	0	0	0
Cc1cc(C(=O)CSc2nc(N)cc(=O)[nH]2)c(C)n1-c1ccc(OC(F)F)cc1	0	0	10µM	0	0
CCSS(=O)(=O)c1cccc2cccnc12	0	-90	?	22µM	-91
O=C(/C=C/c1ccccc1)Nc1cccc(C(=O)O)c1	0	-	5.6µM	4µM	0
CC1CCC2C(=O)N3C(CCC(C)[C@@H]3c3ccc(Br)cc3)C(=O)N2C1c1ccc(Br)cc1 (stereo partly specified)	-	-	0[10 µM]	0[10 µM]	-
S=C(NCc1ccccn1)Nc1ccc(Cl)cc1	0	0	?	7.9µM	0
COc1ccccc1-c1nc(=S)c(C(C)=O)c(C)[nH]1	0	0	?	5.6µM	0
NC(=S)N=Nc1c(O)[nH]c2ccc(F)cc12	0	0	?	4.5µM	-80
COc1ccc(CN2C[C@]3(CO)O[C@@H](CO)C[C@@H]3S2(=O)=O)cc1	0	0	-	-	0
O=C(COc1ccc(F)cc1)c1c(O)cc(O)cc1O	0	0	?	2µM	0
OC(CN(Cc1ccccc1)Cc1ccccc1)c1ccccc1 (stereo unspecified)	-	0	-	-	0
COc1cc(OC)cc(-c2c(Sc3ccccc3)c3cc(-c4ccc(OC)nc4)ccc3n2C)c1	-	0	-	-	0

Assay outcomes (PubChem BioAssay)
